# High-throughput results deposited in PubChem by several laboratories.
# A selection: hits, their analogues and other compounds. The true share with any hit is near 4.6%.
# HUVEC tox IL1B – HUVEC cytotoxicity counter-screen, IL-1B stimulated | HUVEC cell count loss, Hoechst imaging | cell count reduction, % at 2 µM | 94,000 tested, 0.41% active | AID 845;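 active = cell count reduction more than 3 SD above the screen-wide mean, cut at about 70% in these data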;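 note: normalized per plate to untreated control cells as the no-loss baseline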
# sEH inhibitor – blocks human soluble epoxide hydrolase activity. P34913. recombinant human sEH enzymatic activity assay. inhibition, % at 2 µM. 91,000 tested, 0.34% active; in the data active = inhibition above about 80%
# Target sequence (P34913 whole entry, looked up): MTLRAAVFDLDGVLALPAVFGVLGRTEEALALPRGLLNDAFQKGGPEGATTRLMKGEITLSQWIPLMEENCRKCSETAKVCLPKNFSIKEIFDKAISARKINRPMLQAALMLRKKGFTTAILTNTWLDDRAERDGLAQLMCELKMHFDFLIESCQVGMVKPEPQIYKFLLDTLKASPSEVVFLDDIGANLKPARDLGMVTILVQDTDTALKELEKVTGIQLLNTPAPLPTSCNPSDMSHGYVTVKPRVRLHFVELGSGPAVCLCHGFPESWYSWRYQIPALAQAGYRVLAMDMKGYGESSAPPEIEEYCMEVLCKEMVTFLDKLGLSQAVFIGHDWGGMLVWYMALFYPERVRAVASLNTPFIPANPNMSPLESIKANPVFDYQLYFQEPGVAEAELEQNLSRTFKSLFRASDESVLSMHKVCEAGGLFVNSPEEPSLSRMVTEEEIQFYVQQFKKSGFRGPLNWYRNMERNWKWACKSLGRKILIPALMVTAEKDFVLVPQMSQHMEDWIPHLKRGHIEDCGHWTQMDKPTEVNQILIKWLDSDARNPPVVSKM
# NFkB transloc inh – blocks IL-1B driven NFkB nuclear translocation in HUVEC cells; inhibition, % at 2 µM; AID 796; HUVEC IL-1B NFkB p65 nuclear translocation imaging; 94,000 tested, 0.43% active;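 active = inhibition above about 30% together with a positive call from visual inspection of the well image, limit read from the data; inconclusive = inhibition above a set limit but visual check negative; inactive = inhibition not above a set limit, visual check negative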;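 note: nuclear over cytoplasmic p65 intensity ratio measured by imaging; 0% = IL-1B stimulated DMSO wells and 100% = unstimulated DMSO wells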
# NFkB transloc pot – enhances IL-1B driven NFkB nuclear translocation; HUVEC IL-1B NFkB p65 nuclear translocation imaging; activation, % at 2 µM; 94,000 tested, 0.3% active;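 active = activation above 40%, about the mean plus 3 SD, also judged a hit on visual image review; inconclusive = activation above 40% but not a hit on visual review; inactive = activation not above 40% and no visual hit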;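 note: percent activation is computed from the nuclear over cytoplasmic p65 intensity ratio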
# sEH activator – activators of human soluble epoxide hydrolase | activation, % at 2 µM | purified human sEH enzymatic activity, activator screen | 91,000 tested, 0.04% active | P34913; in the data active = activation above about 37%
# Cav32 inh – blocks human Cav3.2 T-type calcium channel | 100,000 tested, 4% active | Cav3.2-expressing cells, Fluo-4 calcium fluorescence FDSS; stronger effect = lower value | B-score at 10 µM;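 active = single-dose well whose peak fluorescence ratio is a statistical outlier from its plate by either plate-standardised score or position-corrected B-score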
# Starred values were filed as active, the others as inactive; ? = inconclusive; . = no result shown.
SMILES,HUVEC tox IL1B,sEH inhibitor,NFkB transloc inh,NFkB transloc pot,sEH activator,Cav32 inh
CCOC(=O)c1sc2nc(CC(=O)OC)nc(NCc3ccc(F)cc3)c2c1C,2,7,8,-8,-4,-0.72
CCOC(=O)c1cnn(-c2ccccc2)c1-n1cccc1,39,11,-5,-24,-11,-1.2
CCCn1c(SCC#N)nc2c(c1=O)C1(CCCC1)Cc1ccccc1-2,93*,-2,18,-18,5,-4.2*
CC1(C)CC(=O)C2=C(C1)NC(=O)CC2c1cc2c(cc1Br)OCO2 (centres undefined),1,-4,-3,3,5,0.41
CCOc1ccc(-n2c(Cc3ccccc3)nnc2SCc2c(C)noc2C)cc1,-10,18,-13,13,-18,-4.3*
CCOc1cc(CNc2ccc(N(C)C)cc2)cc(Br)c1OCC(=O)NC(C)(C)C,-8,13,0,0,-11,-0.77
Nc1cc(-c2ccccc2)nn1Cc1ccc(Cl)cc1,.,-4,.,.,4,-5.8*
Cc1ccc(S(=O)c2ccc(C)cc2)cc1,6,-4,5,-5,5,0.019
CC(C)C(=O)NC(=S)Nc1ccc(S(=O)(=O)N(C)Cc2ccccc2)cc1,8,22,3,-3,-21,-5.7*
O=C1CN(C(=O)c2ccc(Br)o2)C(c2ccc(F)cc2)c2cc(Cl)ccc2N1 (centres undefined),-33,-13,9,-9,12,-6.8*
Cc1cccc(OCC(=O)NC(C)C(=O)N/N=C/c2c(OCc3ccccc3)ccc3ccccc23)c1 (centres undefined),7,0,3,-3,3,-6.8*
CCOC(=O)N1CCC(Nc2ccc3nnc(-c4ccccc4)n3n2)CC1,17,-1,1,-1,0,2.7*
COc1cccc(/C=N/NC(=O)CSc2nnc(C)n2-c2ccccc2)c1O,-6,2,24,-23,1,.
C=CCn1c(NC(=O)c2ccccc2Cl)c(C#N)c2nc3ccccc3nc21,-19,-7,-6,6,6,-7*
CC(C)C(CCNC(=O)CN1C(=O)c2ccccc2C1=O)c1ccco1 (centres undefined),-6,13,-17,17,-12,0.96
CCOC(=O)/C(C#N)=C\N(C)C,-11,6,5,-5,-7,.
CCOc1ccc(C2/C(=C(\O)c3c(C)[nH]c(C(=O)OC)c3C)C(=O)C(=O)N2CCN(C)C)cc1 (centres undefined),-8,13,-11,11,-12,1.8
CCCc1nc(-c2ccc(-c3ccc(F)cc3)cc2)no1,-32,0,0,0,-2,-0.25
CCn1cc(C(=O)NCc2ccco2)c(=O)c2cc(S(=O)(=O)N3CC(C)CC(C)C3)ccc21 (centres undefined),-10,7,1,-1,-5,-8.1*
CCOC(=O)c1cnn(CCOC(=O)C2CC2)c1NC(=O)C1CC1,-19,-7,7,-7,8,-3.6*
O=C(CSC1=NS(=O)(=O)c2ccccc21)Nc1ccccc1,-41,3,-12,12,-3,-1.6
CCN(CC)S(=O)(=O)c1cccc(-c2nnc(SC(C)C(=O)NCCC3=CCCCC3)o2)c1 (centres undefined),.,85*,-5,.,-84,-2.9*
COCc1nc2ccccc2n1Cc1ccccc1,-30,-3,-9,9,2,-0.18
CC(C)C12CN3CC(C(C)C)(CN(C1)C3c1ccccc1)C2O (centres undefined),-13,-40,-14,14,39*,0.74
CCCNC(=O)c1ccc2snnc2c1,-20,-6,-11,11,6,-0.13
SMILES,HUVEC tox IL1B,sEH inhibitor,NFkB transloc inh,NFkB transloc pot,sEH activator,Cav32 inh
O=C(NCCc1c[nH]c2ccccc12)C1CCC(Cn2c(=S)[nH]c3ccccc3c2=O)CC1 (centres undefined),-1,95*,-13,13,-95,-5
COc1ccc(CC(=O)N2CCCc3ccccc32)cc1OC,-4,5,0,0,-2,0.37
Cc1ccc(C)c2[nH]c(=O)c(CN(CCCN(C)C)C(=O)NCc3ccccc3)cc12,.,.,.,.,.,0.088
O=C1C2C3C=CC(C3)C2C(=O)N1c1n[nH]c(-c2ccccc2)n1 (centres undefined),2,2,9,-9,-3,0.94
COc1ccc(Cn2nnnc2C(c2cccs2)N2CCSCC2)cc1 (centres undefined),6,3,3,-3,-4,-2.2
CCCn1c(-c2ccc(F)cc2)cnc1SCC(=O)O,-3,-12,-19,19,7,0.95
